An excerpt weighted towards active compounds, which were near 12% of everything screened.
Shiga toxin inh: A qHTS for Small Molecule Inhibitors of Shiga Toxin | Vero cells, Shiga toxin protein synthesis inhibition reporter | inhibition, % at 38.7 µM | 290,000 tested, 9.2% active; in the data active = inhibition mostly above about 28%, no sharp cut-off; inactive = mostly below about 43%
CHX counter: Cycloheximide Counterscreen for Small Molecule Inhibitors of Shiga Toxin | cell reporter, cycloheximide protein synthesis inhibition counterscreen | max response, % | 300,000 tested, 12% active | AID 2314, 2010; in the data active = max response mostly above about 13%, no sharp cut-off; inactive = mostly below about 14%; also: read at 38.3 µM for the half of the compounds with a filed dose
FMDV antiviral: High Throughput Screening for Foot and Mouth Disease Virus Antivirals. Potency, µM (doses to about 57.9 µM), most hits filed as inhibitors. 410,000 tested, 1.2% active. FMDV antiviral cell-based qHTS; calls by dose curve; tested in HEK293T cells; also: read-out not given here; nearly all actives have a fitted effect of over 45% in size
Sm TGR block: qHTS Assay for the Inhibitors of Schistosoma Mansoni Peroxiredoxins | AID 485364, 2010 | 360,000 tested, 3% active | Schistosoma mansoni thioredoxin glutathione reductase (TGR), Q962Y6 | Potency, µM (doses to about 114 µM), hits mostly inhibitors | purified TGR, DTNB reduction, TNB absorbance 405 nm; active = well fitted inhibition curve with a large enough effect; inconclusive = small, poorly fitted or top-dose-only effect; inactive = no such curve, though single readings can be large or run the other way; also: nearly all actives have a fitted effect of over 60% in size
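TGR 20 nM + NADPH 100 uM (dispensed conc.), cpd preinc 15 min RT; start with NADPH (500 uM addition) then DTNB (15 mM addition). Kinetic TNB absorbance, 405 nm filter. Four-parameter Hill fit across titration.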
A number is an active result; – = inactive; ? = inconclusive; · = no result shown.

SMILES	Shiga toxin inh	CHX counter	FMDV antiviral	Sm TGR block
COc1ccc(CCn2c(=O)[nH]c3cc(C(=O)N4CCN(c5ccccn5)CC4)ccc3c2=O)cc1OC	–	–	–	–
COCCNC(=O)C(=O)N/N=C(\C)CC(=O)Nc1cccnc1	–	13	–	–
CCCCC#Cc1nc(NC)c2ncn([C@@H]3O[C@@H](CO)[C@H](O)[C@H]3O)c2n1	·	·	–	·
O=C(/C(=C/O)N=Nc1ccccc1)c1ccc(Cl)cc1	–	–	?	–
Cc1cc(NC(=O)CS(=O)(=O)c2cn(Cc3cccc(F)c3)c3ccccc23)no1	–	–	40µM	–
COC(=O)CCC(=O)OC1(C)C(=O)C2=CN(CCCCO)C(c3ccc(OC)cc3)=CC2=C(Br)C1=O (centres undefined)	–	–	·	45µM
CN(C)c1ccc(-c2cncnc2NCc2ccccc2)cc1	·	·	–	·
O=C(O)c1ccc(/C=C/C(=O)c2ccc3c(c2)OCCCO3)cc1	92	105	10µM	–
COc1ccc(-c2cc(C(F)(F)F)c(C#N)c(SCC(=O)Nc3ccc(F)cc3)n2)cc1	·	·	–	–
O=C(Nc1ccc2c(c1)OCCO2)c1cc(F)c(F)cc1Cl	72	37	–	–
CC1CCN(C(=O)c2cc3ccccc3o2)CC1	76	56	–	–
Cc1ccsc1/C=N/NC(=O)c1nnn(-c2nonc2N)c1-c1ccc2c(c1)OCO2	–	–	–	–
O=[N+]([O-])c1cccc(-c2n[nH]c(=S)n2-c2ccc(Br)cc2)c1	–	–	–	0.79µM
Cc1cc(C)nc(N(C#N)CCOc2ccc(Cl)cc2)n1	39	16	–	–
CC(C)c1nc2ccc(C(=O)NCCCN3CCN(c4cccc(Cl)c4)CC3)cc2o1	·	·	–	–
COc1ccc(/C=C/c2ccc3c(Br)ccc(O)c3n2)cc1	94	39	–	–
O=C(Nc1ccc(NC(=O)C2CC2)cn1)c1ccccc1	43	26	–	–
CCOC(=O)c1sc(N)nc1-c1ccccc1	–	–	–	–
COc1ccc2oc(=O)c(-c3nc(-c4ccc(C)c(C)c4)cs3)cc2c1	·	·	–	–
CCc1nnc(SCC(=O)Nc2ccc(F)cc2F)c2cc3sc(C)cc3n12	·	·	–	–
COc1ccc(CC2(CO)CCN(Cc3nc(C(C)C)cs3)CC2)cc1	–	–	?	–
CCOc1ccc(NC(=O)c2cccnc2SC)cc1	–	22.1	–	–
COc1cccc(NC(=S)/C(=C(\[O-])c2ccc([N+](=O)[O-])cc2)[n+]2ccccc2)c1	66	24	–	–
Cc1ccccc1NC(=O)CSc1ccc(-c2cccs2)nn1	·	·	–	–
O=C(Nc1ccc(N2CCN(C(=O)c3cccs3)CC2)c(Cl)c1)c1cccnc1	–	–	–	–
SMILES	Shiga toxin inh	CHX counter	FMDV antiviral	Sm TGR block
Cc1[nH]c2ccccc2c1C(=O)CN1CC(C)OC(C)C1 (centres undefined)	–	–	–	32µM
COC(=O)CSc1nnc(-c2ccco2)n1Cc1ccco1	–	–	–	13µM
O=C(CSc1nncc2ccccc12)N1CCCCC1	–	44.9	–	–
OCCCc1cn(Cc2ccccc2)c2ccccc12	–	–	–	–
COCC1CCN(C(=O)c2cc(COc3ccc(OC)cc3Cl)on2)C1 (centres undefined)	·	·	–	·
CN(C)c1ccc(CC(=O)N2CCCC(c3cc(C(=O)Nc4ccc(C(C)(C)C)cc4)no3)C2)cc1 (centres undefined)	·	·	18µM	·
CC(=O)N1CCN(C(=O)CSc2cc(C)c(Br)cc2C)CC1	48	34	–	–
Cc1ccccc1NC(=O)/C(C#N)=C\c1ccsc1	–	27.6	–	–
O=C(CN1C(=O)C2C3CCC(C3)C2C1=O)NCc1ccco1 (centres undefined)	42.8	–	–	–
Cc1ccc(CNC(=O)C2COc3ccccc3O2)cc1 (centres undefined)	–	26.0	–	–
Oc1cccc(Nc2nc(O)c(/C=C3\C=Nc4ccccc43)s2)c1	94	52	–	–
COc1ccc(C(=O)COC(=O)c2nn(C)cc2Cl)cc1	69.3	14.8	–	–
Cc1ccccc1NC(=O)Cc1cccs1	–	–	–	–
COc1ccc(-[n+]2c(-c3ccccc3)cc(-c3ccccc3)cc2-c2ccccc2)cc1	·	·	3.16µM	–
CCOCc1nnc(NC(=O)c2ccc(OC)cc2)s1	48.1	22.5	–	–
O=C(Nc1ccc(Cl)cn1)Nc1ccccc1F	53	–	–	–
O=C(Cn1cc(C(=O)C2CCCCC2)c2ccccc21)Nc1ccccc1Cl	·	·	–	–
COC(=O)c1ccc(CSc2nc3c([nH]c4ccccc43)c(=O)n2-c2cc(C)cc(C)c2)o1	·	·	–	–
Cc1ccccc1OCCCn1c(CO)nc2ccccc21	71	18	–	–
Cc1noc(NS(=O)(=O)c2ccc(NC(=O)c3ccc(Br)cc3)cc2)c1C	·	·	–	–
O=C(CSc1nc(C2CC2)nc2ccccc12)N1CCCCC1	–	–	–	–
Cc1ccc(NC(=O)CSc2ccc(-c3sc(-c4ccccc4)nc3C)nn2)cc1F	·	·	–	–
COC(=O)C1=C(Nc2ccccc2NC(=O)CCCC(=O)O)CSC1	–	13.5	–	–
COc1ccc(Cn2c(=O)[nH]c3cc(C(=O)N4CCN(Cc5ccccc5)CC4)ccc3c2=O)cc1	–	–	14µM	–
O=C(CCCSc1nnc(Nc2ccccc2F)s1)N1CCOCC1	59	39	–	–
SMILES	Shiga toxin inh	CHX counter	FMDV antiviral	Sm TGR block
CCN(CC)S(=O)(=O)c1ccc(C(=O)NCCSc2c(-c3ccc(F)cc3)[nH]c3ccccc23)cc1	·	·	–	–
CSc1ccc(Cl)c(C(=O)OCC(=O)N2CCOCC2)c1	–	–	–	–
COc1cc(OC)cc(C(=O)Nc2nc(-c3nnn(-c4ccc(F)c(Cl)c4)c3C)ns2)c1	·	·	–	–
COc1ccc2c(COC(=O)c3cccc(S(=O)(=O)NCC(C)C)c3)cc(=O)oc2c1	–	20.5	–	89.1µM
COCC(=O)Nc1sc2c(c1C(=O)OC)CCC(C)C2 (centres undefined)	–	12.4	–	–
O=c1oc2ccccc2c(O)c1Cc1c(O)c2ccccc2oc1=O	·	·	–	·
O=C(OCC(=O)N1CCCCCC1)c1n[nH]c(=O)c2ccccc12	–	–	–	–
CCOC(=O)c1c(C)[nH]c(N=Nc2cccc(C)c2)c1C	130	64	·	–
O=C(NCC1CCOCC1)c1ccc(OC2CCN(Cc3ccccn3)CC2)cc1	–	–	–	–
CN1CCN(C(=O)c2ccc3c(c2)N(Cc2ccc(C(F)(F)F)cc2)C(=O)c2ccccc2S3)CC1	·	·	–	–
Cc1ccc(C(=O)NNC(=O)Cc2nc3nc(C)cc(C)n3n2)cc1	–	–	–	–
Fc1ccccc1CSc1ncn[nH]1	–	–	–	–
Cc1cc(C(=O)COc2cccnc2[N+](=O)[O-])c(C)n1-c1ccccc1	55.5	58.9	–	–
CCOC(=O)c1cc(-c2ccc(OC)cc2)n(CCC(=O)NCCc2ccccc2)c1C	·	·	–	–
Nc1nc(-c2ccc(-c3ccccc3)cc2)cs1	151	62	–	–
Cc1ccc2nc(NC(=O)CSc3nccn3Cc3ccccc3)sc2c1	·	·	–	–
CC(C)CS(=O)(=O)c1oc(-c2ccc(F)cc2)nc1S(=O)(=O)c1ccccc1	·	·	25µM	1.1µM
CCOc1ccc(N2C(=O)C3C4C=CC(CC4)C3C2=O)c([N+](=O)[O-])c1 (centres undefined)	–	–	–	50µM

From PubChem
